Screens from PubChem BioAssay.
Only some compounds are listed: those with a hit (about 8.1% of all), similar ones and a draw of the others.
KB-3-1 tox – kills parental KB-3-1 adenocarcinoma cells | KB-3-1 viability, CellTiter-Glo ATP luminescence, 72 h | Potency, µM (titrated, usually from 46.1 µM), most hits filed as cytotoxic | actives 1.4% (n = 400,000) | AID 1347075; note: nearly all actives have a fitted effect of over 60% in size
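Parental KB-3-1 viability, qHTS format: 72 h compound exposure, 37 °C; CellTiter-Glo; media-only wells and DMSO plates as controls; concentration-effect fits on corrected data.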
SW480 rerep – DNA re-replication induction in SW480 cells; SW480 DNA re-replication, Hoechst DNA content imaging, 48 h; Potency, µM (titrated, usually from 46.1 µM), usual class: activators; actives 1.8% (n = 340,000); note: nearly all actives have a fitted effect of over 55% in size
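Image-based read-out: total Hoechst fluorescence of nuclei (405 nm excitation, 500-530 nm emission), with hits raising the fraction of high-intensity nuclei. SW480 colon cells incubated 48 hr with compounds at 37 C.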
ELG1 repair inh – ELG1-dependent DNA repair inhibition | HEK293T ELG1-luciferase reporter, luminescence, 16 h; DNA damage induced by 5-fluorouridine | Potency, µM (top dose mostly 46.1 µM), hits mostly inhibitors | actives 2.3% (n = 330,000) | AID 504467; note: nearly all actives have a fitted effect of over 55% in size
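In this reporter screen, reduction of luminescence relative to DMSO vehicle indicated activity. Compounds and 5-fluorouridine were added together to 2,000 cells per well, incubated for 16 hr at 37 °C, then developed with ONE-Glo.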
KB-V1 cytotox – kills drug-selected multidrug resistant KB-V1 cells. KB-V1 MDR cells viability, CellTiter-Glo, 72 h. Potency, µM (top dose mostly 46.1 µM), usual class: cytotoxic. actives 3.4% (n = 400,000); note: nearly all actives have a fitted effect of over 60% in size
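Cytotoxicity toward P-gp-expressing KB-V1 cells was determined as loss of CellTiter-Glo luminescence after 72 h at 37 degrees C. Compounds were tested in quantitative HTS format across a concentration range, with curves fitted to normalized data.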
MCF10A rereplic – inducers of DNA re-replication in MCF 10A breast cells; MCF 10A DNA re-replication, Hoechst nuclear intensity, 48 h; Potency, µM (top dose mostly 46.1 µM), actives largely listed as activators; actives 2.9% (n = 350,000); note: nearly all actives have a fitted effect of over 50% in size
ELG1 FLuc counter – luciferase inhibition in cell-free luciferin readout for ELG1 hits; shares compounds with ELG1 repair inh; cell-free firefly luciferase luminescence counter-screen, ViewLux; Potency, µM (top dose mostly 46.1 µM), actives largely listed as inhibitors; actives 3% (n = 350)
ELG1 Luc conf – inhibits ELG1-dependent DNA repair in HEK293T cells, confirmed; shares compounds with ELG1 repair inh; HEK293T ELG1-luciferase levels, luminescence; cells co-treated with 5-fluorouridine; Potency, µM (titrated, usually from 46.1 µM), most hits filed as inhibitors; actives 68% (n = 670); AID 624248; note: nearly all actives have a fitted effect of over 55% in size
Target sequence (Q96QE3 whole entry, looked up): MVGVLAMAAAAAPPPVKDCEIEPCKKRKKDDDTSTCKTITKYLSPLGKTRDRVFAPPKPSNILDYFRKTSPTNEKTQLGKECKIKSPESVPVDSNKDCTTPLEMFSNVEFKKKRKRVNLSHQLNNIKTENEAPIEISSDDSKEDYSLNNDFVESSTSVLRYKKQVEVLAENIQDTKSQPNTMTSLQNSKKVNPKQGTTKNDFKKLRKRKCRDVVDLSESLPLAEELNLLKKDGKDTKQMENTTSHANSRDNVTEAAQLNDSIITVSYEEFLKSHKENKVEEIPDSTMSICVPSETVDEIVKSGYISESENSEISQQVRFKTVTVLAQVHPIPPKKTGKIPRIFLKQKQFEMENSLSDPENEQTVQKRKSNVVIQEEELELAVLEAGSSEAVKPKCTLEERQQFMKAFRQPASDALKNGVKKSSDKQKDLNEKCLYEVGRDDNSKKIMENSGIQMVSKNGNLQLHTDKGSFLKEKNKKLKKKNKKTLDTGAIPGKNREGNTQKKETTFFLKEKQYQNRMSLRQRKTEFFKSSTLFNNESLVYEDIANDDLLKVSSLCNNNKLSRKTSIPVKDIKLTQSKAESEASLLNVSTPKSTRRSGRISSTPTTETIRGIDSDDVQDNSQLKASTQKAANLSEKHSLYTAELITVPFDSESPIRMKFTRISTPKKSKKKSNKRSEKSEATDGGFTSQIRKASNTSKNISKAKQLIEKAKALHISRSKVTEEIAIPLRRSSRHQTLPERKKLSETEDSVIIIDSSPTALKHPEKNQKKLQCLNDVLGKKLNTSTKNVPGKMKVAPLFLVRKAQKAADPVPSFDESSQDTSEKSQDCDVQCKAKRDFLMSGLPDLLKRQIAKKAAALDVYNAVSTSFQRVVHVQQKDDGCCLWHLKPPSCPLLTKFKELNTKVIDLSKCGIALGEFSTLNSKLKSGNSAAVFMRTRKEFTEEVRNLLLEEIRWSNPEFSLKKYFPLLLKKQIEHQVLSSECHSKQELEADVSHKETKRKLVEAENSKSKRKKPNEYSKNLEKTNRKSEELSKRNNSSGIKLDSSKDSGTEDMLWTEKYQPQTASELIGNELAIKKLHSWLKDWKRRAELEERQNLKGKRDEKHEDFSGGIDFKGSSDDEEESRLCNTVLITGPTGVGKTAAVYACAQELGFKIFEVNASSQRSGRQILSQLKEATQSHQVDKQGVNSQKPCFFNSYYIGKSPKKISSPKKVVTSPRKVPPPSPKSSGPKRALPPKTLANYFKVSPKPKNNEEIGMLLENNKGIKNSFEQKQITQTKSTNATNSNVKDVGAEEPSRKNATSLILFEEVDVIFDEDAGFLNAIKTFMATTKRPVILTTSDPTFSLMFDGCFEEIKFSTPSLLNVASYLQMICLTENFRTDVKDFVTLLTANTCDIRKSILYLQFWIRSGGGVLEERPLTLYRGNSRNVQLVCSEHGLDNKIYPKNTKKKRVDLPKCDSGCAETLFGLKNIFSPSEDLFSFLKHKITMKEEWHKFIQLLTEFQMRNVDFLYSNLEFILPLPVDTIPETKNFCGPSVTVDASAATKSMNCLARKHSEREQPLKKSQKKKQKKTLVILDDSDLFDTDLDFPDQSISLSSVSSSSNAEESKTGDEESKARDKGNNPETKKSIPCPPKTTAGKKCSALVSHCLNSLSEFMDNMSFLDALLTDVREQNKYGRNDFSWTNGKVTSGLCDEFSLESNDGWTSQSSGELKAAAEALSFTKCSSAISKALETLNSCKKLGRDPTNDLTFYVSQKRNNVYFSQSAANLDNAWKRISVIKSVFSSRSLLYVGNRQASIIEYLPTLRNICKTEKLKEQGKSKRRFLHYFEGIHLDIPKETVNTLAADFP
ELG1-Luc MMS – confirmation of human ELG1 repair inhibitors, MMS stimulated. actives 53% (n = 670). Potency, µM (titrated, usually from 46.1 µM), usual class: inhibitors. shares compounds with ELG1 repair inh. HEK293T luciferase-tagged ELG1 level, MMS stimulated; note: nearly all actives have a fitted effect of over 60% in size
ELG1 5FU viab – confirmation of ELG1 repair inhibitors: viability with 5FU; AID 624250; Potency, µM (titrated, usually from 46.1 µM), usual class: cytotoxic; shares compounds with ELG1 repair inh; 670 tested, under 10 active; cell viability with 5-FU, ELG1-dependent repair;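 note: ELG1-luc HEK293T cells cotreated with 5-fluorouridine at 10 µM final; viability measured 16 h after compound addition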
ELG1 MMS viab – confirmation of ELG1 repair inhibitors: viability with MMS. shares compounds with ELG1 repair inh. Cell viability with MMS, ELG1-dependent DNA repair. actives 33% (n = 670). Potency, µM (top dose mostly 46.1 µM), actives largely listed as cytotoxic. AID 624251;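 note: ELG1-luc HEK293T cells co-treated with 10 µM MMS; viability read 16 h after compound addition; nearly all actives have a fitted effect of over 60% in size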
Cell viab unstim – affects unstimulated cell viability, ELG1 hit counter-screen. shares compounds with ELG1 repair inh. actives 8% (n = 900). Potency, µM (series often up to 45.9 µM), usual class: cytotoxic. cell viability counter-screen, unstimulated, luminescence;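 note: compound exposure lasted 16 hours before reading; nearly all actives have a fitted effect of over 55% in size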
FLuc enzyme – inhibits purified firefly luciferase, counter-screen for ELG1 hits | shares compounds with ELG1 repair inh | purified firefly luciferase, luminescence counter-screen | Potency, µM (highest dose often 57.5 µM), most hits filed as inhibitors | actives 10% (n = 350) | AID 624253
Numbers stand for hits. Calls come from the whole dose curve; as a rule, active = well fitted curve in the direction sought with a large enough effect; inconclusive = small, poorly fitted or top-dose-only effect, or another doubt; inactive = no such curve, though single readings can be large; an effect the other way counts as inactive or inconclusive.

How did Cc1ccc(NC(=O)C2CCN(c3ncnc4c3nc3n4CCCCC3)CC2)cc1Cl do in these assays?
KB-3-1 tox: inconclusive; SW480 rerep: inconclusive; ELG1 repair inh: 2.3µM; KB-V1 cytotox: inactive; MCF10A rereplic: 15µM; ELG1 FLuc counter: inactive; ELG1 Luc conf: 10µM; ELG1-Luc MMS: 18µM; ELG1 5FU viab: inconclusive; ELG1 MMS viab: inactive; Cell viab unstim: inconclusive; FLuc enzyme: inactive

Results for O=C(O)c1ccc2c(c1)ncn2C1CCCC1 ?
KB-3-1 tox: inactive; SW480 rerep: inactive; ELG1 repair inh: inconclusive; KB-V1 cytotox: inactive; MCF10A rereplic: inactive

What do the screens show for `CCOC(=O)C1(C)CCN1C(=O)c1ccc(SC(F)(F)F)cc1` (configuration not stated)?
KB-3-1 tox: inactive; KB-V1 cytotox: inactive

What do the screens show for `Nc1nonc1-n1nnc(C(=O)N/N=C/c2ccc(OCc3ccccc3)cc2)c1COc1ccc(F)cc1`?
KB-3-1 tox: inactive; SW480 rerep: inactive; ELG1 repair inh: inconclusive; KB-V1 cytotox: inactive; MCF10A rereplic: inactive

Results for CCOc1cc(/C=N/Nc2cc(C)nc(-n3nc(C)cc3C)n2)ccc1O ?
KB-3-1 tox: inactive; SW480 rerep: inconclusive; ELG1 repair inh: 2.6µM; KB-V1 cytotox: inactive; MCF10A rereplic: inconclusive; ELG1 Luc conf: 6.3µM; ELG1-Luc MMS: inconclusive; ELG1 5FU viab: inconclusive; ELG1 MMS viab: inconclusive; Cell viab unstim: inconclusive

Results for COCCCNc1nc(N)c([N+](=O)[O-])c(Nc2cc(OC)ccc2OC)n1 ?
KB-3-1 tox: inactive; SW480 rerep: inconclusive; ELG1 repair inh: 1.8µM; KB-V1 cytotox: inactive; MCF10A rereplic: inconclusive; ELG1 Luc conf: 1.1µM; ELG1-Luc MMS: inconclusive; ELG1 5FU viab: inconclusive; ELG1 MMS viab: inactive; Cell viab unstim: inactive

What do the screens show for `Cc1sc2ncnc(N3CCC(C(=O)N(C)CC(=O)Nc4ccc(Cl)c(C(F)(F)F)c4)CC3)c2c1C`?
KB-3-1 tox: 21µM; SW480 rerep: inactive; ELG1 repair inh: 3.7µM; KB-V1 cytotox: inactive; MCF10A rereplic: inconclusive; ELG1 FLuc counter: inconclusive; ELG1 Luc conf: 7.1µM; ELG1-Luc MMS: 7.1µM; ELG1 5FU viab: inconclusive; ELG1 MMS viab: inconclusive; Cell viab unstim: inconclusive; FLuc enzyme: inactive

Results for Cc1nn(-c2ccccc2)c(N2CCCC2)c1/C=N/NC(=O)c1cc(-c2ccccc2)nc2ccccc12 ?
KB-3-1 tox: inactive; SW480 rerep: inactive; ELG1 repair inh: 3.66µM; KB-V1 cytotox: inactive; MCF10A rereplic: inconclusive; ELG1 Luc conf: 7.91µM; ELG1-Luc MMS: inconclusive; ELG1 5FU viab: inactive; ELG1 MMS viab: inactive; Cell viab unstim: inconclusive

How did COc1cccc(N2CCN(C(=O)CC(NC(=O)c3ccccc3)c3ccccc3)CC2)c1 (configuration not stated) do in these assays?
KB-3-1 tox: inactive; SW480 rerep: inactive; ELG1 repair inh: inactive; KB-V1 cytotox: inactive; MCF10A rereplic: inactive

How did COC(=O)c1ccc(NC(=O)c2ccc(N(C)S(C)(=O)=O)cc2)cc1 do in these assays?
KB-3-1 tox: inactive; SW480 rerep: inactive; ELG1 repair inh: 3.7µM; KB-V1 cytotox: inconclusive; MCF10A rereplic: inactive; ELG1 Luc conf: inactive; ELG1-Luc MMS: 5µM; ELG1 5FU viab: inactive; ELG1 MMS viab: 5µM; Cell viab unstim: inconclusive

Results for CCOc1cc(/C=N\Nc2nc(Nc3ccccc3)nc(N3CCOCC3)n2)ccc1OC(=O)c1ccco1 ?
KB-3-1 tox: inconclusive; SW480 rerep: inconclusive; ELG1 repair inh: 2.3µM; KB-V1 cytotox: inconclusive; MCF10A rereplic: inconclusive; ELG1 Luc conf: 1.6µM; ELG1-Luc MMS: inconclusive; ELG1 5FU viab: inconclusive; ELG1 MMS viab: inconclusive; Cell viab unstim: inconclusive

Results for CCN(C(=O)c1ccc(NC(C)=O)cc1)c1ccccc1C ?
KB-3-1 tox: inactive; SW480 rerep: inactive; ELG1 repair inh: inconclusive; KB-V1 cytotox: inactive; MCF10A rereplic: inactive

How did CN(c1ncnc(N)c1[N+](=O)[O-])C1CCCCC1 do in these assays?
KB-3-1 tox: inactive; SW480 rerep: inactive; ELG1 repair inh: 1.83µM; KB-V1 cytotox: inactive; MCF10A rereplic: inactive; ELG1 Luc conf: 3.15µM; ELG1-Luc MMS: 12.5µM; ELG1 5FU viab: inactive; ELG1 MMS viab: inactive; Cell viab unstim: inconclusive

Results for COc1ccc(-n2c(C)c(C(C)=O)c3cc(O)ccc32)cc1 ?
KB-3-1 tox: inactive; SW480 rerep: inactive; ELG1 repair inh: 0.82µM; KB-V1 cytotox: inconclusive; MCF10A rereplic: inactive; ELG1 FLuc counter: inconclusive; ELG1 Luc conf: 0.89µM; ELG1-Luc MMS: inconclusive; ELG1 5FU viab: inactive; ELG1 MMS viab: inconclusive; Cell viab unstim: inactive; FLuc enzyme: inactive

Results for CCOC(=O)c1sc(N(Cc2ccccc2)C(=O)COC(=O)c2ccc(O)cc2)nc1C ?
KB-3-1 tox: inactive; SW480 rerep: inconclusive; ELG1 repair inh: 1.3µM; KB-V1 cytotox: inactive; MCF10A rereplic: 9.2µM; ELG1 Luc conf: 1.99µM; ELG1-Luc MMS: 0.705µM; ELG1 5FU viab: inactive; ELG1 MMS viab: 0.791µM; Cell viab unstim: inconclusive

What do the screens show for `COc1ccccc1N1C[C@@H]2C[C@@H](c3ccco3)N3CCC[C@@]23C1=O`?
KB-3-1 tox: inconclusive; SW480 rerep: inactive; ELG1 repair inh: inactive; KB-V1 cytotox: inactive; MCF10A rereplic: inactive

What do the screens show for `CC(=O)N1N=C(c2ccc(C)cc2)CC1c1ccco1` (configuration not stated)?
KB-3-1 tox: inactive; SW480 rerep: inactive; ELG1 repair inh: inconclusive; KB-V1 cytotox: inactive; MCF10A rereplic: inconclusive
